Source: PubChem BioAssay
In the library only some 2.5% were active in any assay of this set; here they are far more common.
Cruzain Triton = cruzain (T. cruzi) inhibition with detergent; P25779; purified cruzain, Z-FR-AMC fluorescence, 0.01% Triton; Potency, µM, for the others: max response, negative = inhibition, usual class: inhibitors; 200,000 compounds, 0.43% hits;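 also: plate controls were neutral wells for no effect and buffer without enzyme for full effect; nearly all actives have a fitted effect of over 40% in size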
Target sequence (P25779 123-467 limits assumed): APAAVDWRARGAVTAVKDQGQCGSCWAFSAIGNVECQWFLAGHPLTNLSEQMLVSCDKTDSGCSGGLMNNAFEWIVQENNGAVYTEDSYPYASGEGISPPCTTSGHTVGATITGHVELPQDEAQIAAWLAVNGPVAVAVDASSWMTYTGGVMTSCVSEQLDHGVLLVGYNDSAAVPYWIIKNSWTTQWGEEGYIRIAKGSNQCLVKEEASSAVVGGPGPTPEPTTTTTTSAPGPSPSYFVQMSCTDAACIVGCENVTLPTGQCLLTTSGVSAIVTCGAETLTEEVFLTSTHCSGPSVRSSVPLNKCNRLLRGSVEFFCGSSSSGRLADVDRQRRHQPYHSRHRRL
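Read-out: AMC fluorescence (360 nm excitation, 450 nm emission), four reads over 2 min, first-to-third difference used. Conditions: cruzain 1.5 nM, Z-FR-AMC 2 uM, pH 5.5 acetate, 5 mM DTT, 0.01% Triton X-100.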
Cruzain noTriton = inhibitors of Trypanosoma cruzi cruzain without detergent. P25779. purified cruzain, Z-FR-AMC fluorescence, no detergent. Potency, µM, without a hit: max response, negative = inhibition, actives largely listed as inhibitors. 200,000 compounds, 2.3% hits;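 also: plate controls were enzyme without inhibitor for no effect and buffer without enzyme for full effect; nearly all actives have a fitted effect of over 40% in size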
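Purified cruzain at 1.5 nM, pre-incubated 15 min with compound at room temperature in 100 mM sodium acetate pH 5.5, 5 mM DTT, 0.00005% Triton X-100. Reaction started with 2 uM Z-FR-AMC; AMC fluorescence increase over 60 s gives rate.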
Active calls of the source: *; ? = inconclusive. Calls follow the shape of the dose curve; as a rule, active = well fitted curve in the direction sought with a large enough effect; inconclusive = small, poorly fitted or top-dose-only effect, or another doubt; inactive = no such curve, though single readings can be large; an effect the other way counts as inactive or inconclusive. Potency is read from the fitted curve at half-maximal effect.

SMILES	Cruzain Triton	Cruzain noTriton
C1CCN(CC[C@@H]2CCCCN2)CC1	3%	-9%
CC(=O)c1ccc(Sc2nnnn2-c2ccccc2)c([N+](=O)[O-])c1	0%	1%
O=CN1CCc2c([nH]c3ccccc23)C1c1cccc2cccnc12 (configuration not stated)	-2%	-12%
CCCCCCNC(=O)Nc1ccc(S(=O)(=O)Nc2ccc(CCNC[C@H](O)COc3ccc(O)cc3)cc2)cc1	2%	-8%
COc1ccc(-c2noc(-c3ccc(NC(C)c4ccccc4)c([N+](=O)[O-])c3)n2)cc1OC (configuration not stated)	-5%	13µM*
COc1ccccc1Oc1ccc2c(c1)C(=O)N(c1ccc(O)cc1)C2=O	1%	20µM*
O=C(O)COCC(=O)Nc1ccc2c(c1)CCC2	3%	-11%
CC(C)COc1ccc(C(=O)Nc2cc3nn(-c4ccccc4)nc3cc2Cl)cc1	0%	-5%
c1ccc(Nc2ccc(Nc3ccccc3)cc2)cc1	-7%	2%
O=C(NCC#CCOCc1ccccc1)c1ccccc1	11µM*	13µM*
N=C1S/C(=C\c2ccccc2)C(=O)N1c1ccc(F)cc1	3%	25µM*
Cc1ccc(Cl)cc1N1CCN(C(=O)c2cc(S(=O)(=O)N3CCCC3)c[nH]2)CC1	-4%	?
O=C(N/N=C/c1cccc(OC2CSC2)c1)c1ccccc1O	-1%	10µM*
CC(C)CC(=O)Nc1cccc2c1C(=O)N(c1ccccc1)C2=O	-7%	-18%
Cc1ccc(C)c(NC(=O)CN(C)S(=O)(=O)c2ccc3c(c2)CCC(=O)N3)c1	2%	6%
CCCCc1ccc(N=N/C(C(=O)Nc2ccc(NC(C)=O)cc2OC)=C(/C)O)cc1	10µM*	15%
CCN(c1ccccc1)S(=O)(=O)c1ccc(NC(=O)c2cc(=O)c3cc(C)cc(C)c3o2)cc1	-1%	-4%
COc1ccc(-n2c(=S)[nH]c3cc(C(=O)Nc4ccc(OC)c(OC)c4)ccc3c2=O)cc1	3%	-2%
O=C(NCc1ccccc1Cl)c1ccc(NC(=O)c2nsc3ccccc23)cc1	0%	-14%
CC(C)(C)C1CCc2c(sc(NC(=O)c3ccco3)c2C(N)=O)C1 (configuration not stated)	-22%	-25%
O=C(Nc1ccccc1)N(CCc1nc2ccccc2[nH]1)C1CCCC1	0%	-6%
CCOc1ccc(S(=O)(=O)NCCc2csc3nc(-c4ccc(F)cc4)nn23)cc1	-5%	6%
CCOc1ccc(/C=C/c2nc(C#N)c(N3CCN(c4ccc(OC)cc4)CC3)o2)cc1	0%	3%
Cc1ccc(NC(=O)/C=C/c2ccccc2)c(Br)c1	-4%	-5%
CCc1ccccc1S(=O)(=O)Cc1ccc(C(=O)NCCc2ccc(C)cc2)o1	-6%	5%
SMILES	Cruzain Triton	Cruzain noTriton
CCOC(=O)c1ccccc1NC(=O)c1cc(S(=O)(=O)N2CCOCC2)ccc1F	-4%	?
Cc1ccc2c(c1)c(=O)c1ccccc1n2CCCC(=O)Nc1ccc(C)c(F)c1	-5%	-18%
NC1(P(=O)(O)O)CCCCC1	2%	-3%
COc1ccc(-c2cc(-c3cccs3)c(C#N)c(SCC(=O)NCc3ccco3)n2)cc1	-7%	7.9µM*
Cc1cccc(-c2nnc(SCCC(=O)O)o2)c1	1%	-2%
CNc1ncnc2c1ncn2[C@H]1C[C@H](OP(=O)(O)O)[C@H](COP(=O)(O)O)O1	1%	2%
COc1ccc(-c2noc(-c3ccc(NC4CCCCC4)c([N+](=O)[O-])c3)n2)cc1OC	-4%	21%
O=c1ccc2cc(OC3OC(CO)C(O)C(O)C3O)c(O)cc2o1 (configuration not stated)	7.9µM*	13µM*
CC(=O)N1CCc2cc(Br)cc(S(=O)(=O)CCC(=O)N3CCN(c4ccccc4Cl)CC3)c21	-2%	15%
COc1ccc(-n2c(=O)cc(N3CCN(c4ccccc4)CC3)[nH]c2=O)cc1	5%	-3%
O=C(NC(=S)Nc1cc(C(F)(F)F)ccc1N1CCOCC1)c1sc2ccccc2c1Cl	4%	20µM*
Cc1ccccc1Cn1ccc(-c2ccc(Cl)cc2)c(C#N)c1=O	-8%	25µM*
O=S(=O)(Nc1ncnc2sc3c(c12)CCC3)c1ccc2ccccc2c1	-5%	32µM*
CC(C)c1cc2c(c(O)c1O)[C@@]1(C(=O)O)CCCC(C)(C)[C@@H]1CC2	-6%	6%
O=C(Cn1c2c(sc1=O)C1c3ccccc3OCC1CS2)Nc1ccc(Cl)c(Cl)c1 (configuration not stated)	-2%	6.3µM*
CCNC(=O)C1CCN(Cc2cc3ccccc3n2Cc2ccc(C)cc2)CC1	-5%	17%
O=c1cc(-c2ccc(O)c(O)c2)oc2ccccc12	-24%	?
COc1ccc(-c2nnc(SCC(=O)N3CCN(c4ccccc4)CC3)o2)cc1OC	-4%	0%
COc1ccc(C(Cl)=C(c2ccc(OC)cc2)c2ccc(OC)cc2)cc1	-5%	20µM*
CCCCn1c(O)c(/C=C2\C=NN=C2c2ccccc2)sc1=S	-4%	?
CCOC(=O)CC1C(=O)NCCN1C(=O)c1cc2c(=O)n3ccccc3nc2s1 (configuration not stated)	22µM*	0%
Cc1ccc(Cl)cc1N1CCN(C(=O)Cn2nc(C)n3c(cc4sccc43)c2=O)CC1	-2%	-7%
O=C(Cn1c(=O)oc2ccccc21)Nc1nc(-c2ccc(Br)cc2)cs1	1%	16µM*
COc1ccc(C2c3c(-c4ccccc4O)n[nH]c3C(=O)N2CCc2ccccc2)cc1 (configuration not stated)	-10%	32µM*
CCOc1ccc(N2CC(NC(=O)c3ccc(S(=O)(=O)N4CCOCC4)cc3)CC2=O)cc1 (configuration not stated)	-2%	14%
SMILES	Cruzain Triton	Cruzain noTriton
COc1ccccc1CNC(=O)c1ccc2c(c1)N(Cc1ccc(C)cc1)CCS2	-6%	?
OC[C@@H]1O[C@@H](O)[C@H](N=Cc2ccc3c(c2)OCO3)[C@@H](O)[C@@H]1O	1%	2%
Cc1nc(CNS(=O)(=O)c2ccc3ccccc3c2)cs1	2%	-3%
COC(=O)c1c(C)oc2c1cc(NS(=O)(=O)c1c(C)cc(C)cc1C)c1ccccc12	-1%	?
O=c1[nH]c2cc3c(cc2cc1CN(Cc1ccccc1)Cc1nnnn1Cc1ccco1)OCCO3	-14%	8%
COc1cccc(-n2nnnc2SCC(=O)Nc2nc3c(s2)CCCC3)c1	-6%	25µM*
CCOc1ccccc1N1C(=O)CC(N(O)c2ccccc2)C1=O (configuration not stated)	-1%	-5%
COc1ccc(N/C=C\C(=O)c2ccc3c(c2)OCO3)cc1OC	-7%	3%
Cc1ccccc1N1CC(C(=O)Nc2nnc(SCC(=O)Nc3nccs3)s2)CC1=O (configuration not stated)	-11%	-28%
Cc1ccccc1NC(=O)CSc1nc(-c2ccco2)nc2cc(=O)[nH]n12	-5%	15%
Cc1ccc(C)c(CN2C(=O)C3CCCN3c3ccc(C#N)cc32)c1 (configuration not stated)	-5%	16µM*
CN(c1ccccc1)S(=O)(=O)c1ccc(Cl)c(C(=O)Nc2nc3ccccc3[nH]2)c1	-2%	?
O=C(Nc1ccc2c(c1)OCO2)Nc1ccc(Cl)cc1Cl	6%	25µM*
